# In the library only some 2.7% were active in any assay of this set; here they are far more common.
# CHT block = inhibits the human high affinity choline transporter; Q9GZV3; hit rate 0.86% among 310,000; AID 488975; B-score at 10 µM; CHT-expressing cells, membrane potential dye, choline response; active compounds read low;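 active = B-score over 3 SD under the library average, and starting fluorescence ratio not unusually high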;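 note: choline stimulus applied at its EC90 after an EC20 pre-addition; B-score computed on integrated fluorescence ratio after choline addition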
# IDE act = activators of human insulin-degrading enzyme in cells. HEK cells, FAbeta-B cleavage, fluorescence polarization; 0% vehicle, 100% cell-free pure enzyme wells. activation, % at 5.96 µM. hit rate 0.073% among 340,000. AID 493087;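 active = activation above the mean of all tested compounds plus 3 SD, set per screening campaign, cut at about 17% in these data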
# ANO1 activ = mouse TMEM16A channel activation, primary screen | Q8BHY3 | HEK293 TMEM16A/YFP-H148Q/I152L, iodide quench fluorescence; active compounds read low | B-score at 10 µM | hit rate 0.3% among 340,000;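 active = fluorescence-ratio B-score plate-corrected deviation score at least 3 library SD below zero, with starting fluorescence score within 5 deviations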;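 note: channel opened by trigger with iodide after compound preincubation; score built on the fluorescence ratio of max minus min over baseline; more negative score means more quench and so TMEM16A activation or potentiation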
# IDE inh = inhibitors of human insulin-degrading enzyme in cells | AID 434962 | HEK cells, FAbetaB cleavage, fluorescence polarization | inhibition, % at 5.59 µM | P14735 | hit rate 0.41% among 320,000;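 active = percent inhibition above the average of all tested compounds plus 3 SD, set per screening campaign, cut at about 16% in these data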;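 note: IDE supplied by intact live HEK cells; FP after avidin binding of uncleaved biotin substrate so inhibition keeps polarization high; 0% = DMSO wells and 100% = 60 µM reference IDE inhibitor Ii1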
# CHT PAM = human CHT allosteric activation; hit rate 0.49% among 310,000; Q9GZV3; B-score at 10 µM; AID 488977; CHT-expressing cells, membrane potential dye, choline EC20; active compounds read high; LV-AA mutant CHT in HEK293 cells;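 active = initial fluorescence not abnormally high and integrated response B-score, plate-corrected, over 3 SD above library mean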
# TMEM16A inh = mouse TMEM16A channel inhibition, primary screen; Q8BHY3; AID 588511; HEK293 TMEM16A/YFP iodide influx fluorescence, ionomycin; hit rate 1.2% among 310,000; normalized B-score (activity score, 25-100; higher = stronger inhibition) at 10 µM;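 active = ratio plate-corrected score three or more library SD toward inhibition, starting fluorescence score within five deviations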;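 note: score derived from kinetic fluorescence span divided by baseline fluorescence per well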
# CHT block conf = confirmation of human choline transporter CHT inhibitors. AID 493221. CHT activity remaining % of control (active compounds read low), % at 10 µM. CHT-expressing cells, choline membrane potential dye; LV-to-AA substituted CHT, HEK293 cells. shares compounds with CHT block. hit rate 70% among 2,400;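 active = choline transporter activity left, mean of duplicates at 10 µM, below buffer-only control mean minus 3 SD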;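 note: depolarization triggered by choline at its EC90 following an EC20 pre-addition; 0% = hemicholinium-3 full block and 100% = buffer-only control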
# HEK293 CHT ctr = counter-screen for CHT inhibitors: effect in parental HEK293 cells; shares compounds with CHT block; membrane potential dye, choline response; active = decrease or increase beyond buffer ±3SD; membrane potential ratio readout (active if shifted either direction beyond buffer ±3SD; no single direction) at 10 µM; hit rate 4% among 2,400;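 note: parental cells lack the transporter so any hit is non-specific; ratio is peak minus trough fluorescence over baseline after EC90 choline challenge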
# * = called active by the depositor; i = inactive; · = no result given.
SMILES,CHT block,IDE act,ANO1 activ,IDE inh,CHT PAM,TMEM16A inh,CHT block conf,HEK293 CHT ctr
COc1ccc(CNC(=O)CN(C(=O)Cn2nnc(-c3ccccc3F)n2)c2ccc(C)cc2)cc1,-5.2*,-4,i,6,i,i,i,i
O=C1OC=NC1=Cc1ccccc1,·,-3,i,·,·,·,·,·
CCOC(=O)c1c(C)c(C(=O)N2CCc3ccccc3C2)c(C)n1CC,-5.8*,-6,i,0,i,i,39%*,i
O=C(O)c1ccc(N2C(=O)CSC2=S)cc1,-6.4*,-1,i,12,i,i,69%*,i
Cc1ccc(Oc2ccc(S(=O)(=O)NCC(C)(C)N3CCOCC3)cc2)cc1,-6.4*,-5,i,-1,i,i,40%*,i
COc1cccc(C2=NOC(C(=O)NCc3ccc(F)cc3)C2)c1 (configuration not stated),-5.1*,3,i,-1,i,i,66%*,i
CCOC(=O)C1CCNC(=O)C1=O (configuration not stated),·,6,i,·,·,·,·,·
CCOC(=O)N1CCN(C(=O)C(NS(=O)(=O)c2cccc3nsnc23)c2ccccc2)CC1 (configuration not stated),i,-1,i,4,i,i,·,·
COc1ccc(-c2nc(-c3ccncc3)no2)c(OC)c1,i,4,i,1,i,i,·,·
CCCCCc1ccc(OCCC[n+]2ccccc2)c(CCCCC)c1,-15*,-7,i,0,i,i,-5.5%*,i
Cc1cccc(NC(=O)c2n[nH]c([N+](=O)[O-])c2Br)c1C,-5*,-5,i,1,i,i,61%*,i
O=c1cc(CN2CCN(c3ccccc3O)CC2)nc2sccn12,-8.8*,-1,i,-4,i,i,42%*,i
CC(NC(=O)C1CCN(C(=O)Nc2ccccc2)CC1)c1ccccc1Cl (configuration not stated),·,-6,i,-1,·,·,·,·
Cc1onc(-c2ccccc2Cl)c1C(=O)Nc1nnc(-c2cccc([N+](=O)[O-])c2)s1,-6.9*,7,i,1,i,100*,51%*,i
O=C(NCc1ccc(Cl)cc1)c1ccc(CNc2c(N3CCCC3)c(=O)c2=O)cc1,-6.2*,4,i,7,i,i,i,i
O=C(Nc1ccc(Cl)c(S(=O)(=O)N2CCCCC2)c1)c1cccnc1,·,-1,i,5,·,·,·,·
COC(=O)/C(C#N)=C/c1c[nH]c2ccccc12,i,-3,i,1,i,i,·,·
CCC(=O)N(c1nnc(SCC(=O)Nc2ccccc2Cl)s1)C1CC1,·,0,i,1,·,·,·,·
Cc1nn(CC(=O)NC(C)C(C)C)c(C)c1S(=O)(=O)N1CCCCC1 (configuration not stated),·,5,i,·,·,·,·,·
COc1ccc(-n2nc(C(=O)NCC(=O)N(C)Cc3ccccc3)c3ccccc3c2=O)cc1OC,i,1,i,2,i,i,·,·
COc1ccc(C(=O)c2cc([N+](=O)[O-])ccc2N2CCN(C)CC2)cc1,-6.9*,1,i,-1,i,i,44%*,4.7*
